Screens deposited in PubChem BioAssay by several laboratories.
CYP2C9 activ: CYP2C9 (human) activation | P11712 | AID 1024 | recombinant CYP2C9, luciferin-H conversion, luminescence; hits give high values; factor 1 = untreated enzyme, 0 = blocked | activation factor at 5 µM | actives 1.4% (n = 96,000);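 active means activation factor of 2 or more for CYP2C9 at a 5 µM dose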
CYP2C19 inhib: human CYP2C19 inhibition | AID 778 | CYP2C19 Supersomes, luciferin-H EGE luminescence, 30 min | inhibition, % at 5 µM | actives 21% (n = 96,000);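 active means CYP2C19 inhibition above a set limit at 5 µM in the primary screen, cut at about 50% in these data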
Target sequence (P33261 whole entry, looked up): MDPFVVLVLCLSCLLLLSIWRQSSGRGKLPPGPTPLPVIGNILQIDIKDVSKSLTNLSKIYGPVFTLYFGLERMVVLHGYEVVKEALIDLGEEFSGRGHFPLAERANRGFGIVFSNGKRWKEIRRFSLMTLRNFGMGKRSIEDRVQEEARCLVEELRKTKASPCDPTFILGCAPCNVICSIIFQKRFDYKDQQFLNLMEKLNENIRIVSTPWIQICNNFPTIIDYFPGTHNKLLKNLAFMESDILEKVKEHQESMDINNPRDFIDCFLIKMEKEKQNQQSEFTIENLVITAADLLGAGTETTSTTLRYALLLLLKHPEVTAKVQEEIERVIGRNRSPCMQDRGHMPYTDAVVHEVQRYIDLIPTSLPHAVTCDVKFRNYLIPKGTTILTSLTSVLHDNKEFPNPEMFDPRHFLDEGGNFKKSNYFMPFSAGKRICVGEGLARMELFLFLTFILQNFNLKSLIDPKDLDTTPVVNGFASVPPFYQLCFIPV
Measles CPE: protection of cells from measles virus | actives 1.5% (n = 140,000) | Measles virus-infected cells, CPE protection, absorbance | protection (pct of control), % at 4 µM | AID 841; in the data active means protection mostly above about 24%, no sharp cut-off; inactive means mostly below about 26%
CYP2C9 inh: inhibitors of human CYP2C9 | P11712 | CYP2C9 Supersomes, luciferin-H conversion, luminescence | inhibition, % at 5 µM | actives 20% (n = 96,000) | AID 777;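 active means blocking of liver enzyme CYP2C9 beyond about 50% at 5 µM, limit read from the data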
CYP2C19 activ: activators of human cytochrome P450 2C19; recombinant CYP2C19, luciferin-H EGE luminescence; hits give high values; 0 = fully inhibited enzyme, 1 = untreated enzyme; AID 1025; P33261; activation factor at 5 µM; 96,000 tested, under 10 active;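 active means activation factor of at least 2 at 5 µM in the primary screen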
Large screens that a line does not name were inactive. Compounds with a hit are over-represented: about 22% of the library has one in this group of screens.

CN1CCN(C(=O)c2sc(=S)n(-c3ccccc3)c2N)CC1	none
O=C(NCc1cccc(Cl)c1)c1ccc2c(c1)OCO2	CYP2C19 inhib 50
Cc1ccc(Br)cc1S(=O)(=O)N1CCN(c2ccccc2)CC1	CYP2C19 inhib 64
C=CCNC(=O)C1CC(=O)N(c2ccc(OCC(=O)Nc3ccc(C)cc3)cc2)C1 (configuration not stated)	none
CC(C(=O)NCc1cccnc1)N1C(=O)c2ccccc2C1=O (configuration not stated)	none (no result: CYP2C9 activ, CYP2C19 inhib, CYP2C9 inh, CYP2C19 activ)
O=C(CSc1nnnn1Cc1ccccc1)Nc1ccc2c(c1)OCCO2	CYP2C19 inhib 82, CYP2C9 inh 83
O=C(CCC(=O)OCC(=O)c1ccc(F)cc1)NC1CCCCC1	none
Cc1noc(C)c1C(=O)OCC(=O)Nc1cc(Cl)ccc1Oc1ccccc1	CYP2C9 inh 63.2
CC(C)C(c1nnnn1CC1CCCO1)N1CCN(Cc2ccc3c(c2)OCO3)CC1 (configuration not stated)	none
COc1cccc(C2CC(c3cccs3)=NN2C(=O)CSC2=NN3CCCC(=O)N=C3S2)c1OC (configuration not stated)	CYP2C19 inhib 76, CYP2C9 inh 83
C=CCn1c(SCC(=O)NCc2ccco2)nc2sc(C)c(C)c2c1=O	none (no result: CYP2C9 activ, CYP2C19 inhib, CYP2C9 inh, CYP2C19 activ)
CCOC(=O)c1c(-c2ccc(C)o2)csc1NC(=O)CSc1nncs1	CYP2C19 inhib 91, CYP2C9 inh 100
CCOC(=O)c1sc(NC(=O)CSc2nc(C)cc(C)c2C#N)c(C#N)c1C	none
c1ccc(Cn2nnnc2C(c2cccs2)N2CCOCC2)cc1 (configuration not stated)	CYP2C19 inhib 63
Cc1ccc(/C=N/NC(=O)c2cccc(S(=O)(=O)Nc3ccccc3Cl)c2)s1	none (no result: CYP2C9 activ, CYP2C19 inhib, CYP2C9 inh, CYP2C19 activ)
CC(c1ccccc1)n1cc(C(=O)NCCCn2ccnc2)nn1 (configuration not stated)	none (no result: CYP2C9 activ, CYP2C19 inhib, CYP2C9 inh, CYP2C19 activ)
Cc1[nH]c2ccc(-c3nnc(SCC(=O)NCc4ccco4)n3Cc3ccccc3)cc2c1C	CYP2C9 inh 65.5
CS(=O)(=O)N(CC(=O)Nc1ccccc1Sc1ccccc1)C1CCCCC1	none
COc1ccc2nc(SCC(=O)Nc3ccc(S(=O)(=O)N4CCCC4)cc3)c(C#N)cc2c1	CYP2C9 inh 91
COc1ccc(OC)c(NC(=O)COc2ccc(S(=O)(=O)NC(C)C)cc2)c1	none
CC1(C)CC(=O)C(C=NCCN2CCN(C(=O)c3ccccc3)CC2)=C(O)C1	none
O=C(NCc1ccco1)C1(S(=O)(=O)c2ccc(Cl)cc2)CC1	CYP2C19 inhib 73
CCCCCCN1N=C(C)C(C(=O)c2ccc(Cl)cc2)C1=O (configuration not stated)	CYP2C9 inh 59.7
COCCN(C(=O)Nc1ccccc1)c1ccccc1C	Measles CPE 57.5 (no result: CYP2C9 activ, CYP2C19 inhib, CYP2C9 inh, CYP2C19 activ)
CCCCC(=O)OCCNC(=O)c1cc2ccccc2oc1=O	CYP2C19 inhib 59.0
COc1ccc(N2CCN(S(=O)(=O)c3ccc(Cl)c(C(F)(F)F)c3)CC2)cc1	none
CC(NC(=O)c1cc(-c2ccc3c(c2)OCO3)nc2ccccc12)C(C)(C)C (configuration not stated)	CYP2C9 inh 55.8
NC(=O)C1CCN(C(=O)CSc2nc3c(c(-c4ccccc4)n2)CCCC3)CC1	CYP2C9 inh 73
O=C1CC(N2CCC(c3nc4ccccc4o3)CC2)C(=O)N1c1cc(Cl)cc(Cl)c1 (configuration not stated)	CYP2C9 inh 77.7
O=C(CN1CCN(Cc2ccccc2F)C1=O)NCCN1CCOCC1	none
COCCn1nnnc1C(c1cccs1)N1CCN(c2ccccc2)CC1 (configuration not stated)	CYP2C9 inh 51
CCOC(=O)c1cnc2ccccc2c1NCCc1ccc(OC)c(OC)c1	CYP2C19 inhib 75, CYP2C9 inh 83
CCOC(=O)c1c(C)c(C(=O)N2CCN(c3cccc(Cl)c3)CC2)c(C)n1C	CYP2C19 inhib 66.8, CYP2C9 inh 74.0
CCCOc1ccccc1C1NC(=O)NC(C)=C1C(=O)OCCOC (configuration not stated)	CYP2C19 inhib 54
Cc1cc(C)nc(SCc2cccc(C(=O)O)c2)n1	none
COc1ccccc1/C=C(\NC(=O)c1ccc(OC)c(OC)c1)C(=O)Nc1cccc([N+](=O)[O-])c1	none (no result: CYP2C9 activ, CYP2C19 inhib, CYP2C9 inh, CYP2C19 activ)
CCOc1ccc(NS(=O)(=O)c2ccc(SC)cc2)cc1	none (no result: CYP2C9 activ, CYP2C19 inhib, CYP2C9 inh, CYP2C19 activ)
C=CCn1c(Cc2nc3ccccc3[nH]2)n[nH]c1=S	CYP2C19 inhib 76
CCNC(=O)NC(=O)C(C)Sc1ccc2c(c1)OCCO2 (configuration not stated)	CYP2C19 inhib 53
O=C(/C=C/c1ccccc1)NC1CCS(=O)(=O)C1 (configuration not stated)	none (no result: CYP2C9 activ, CYP2C19 inhib, CYP2C9 inh, CYP2C19 activ)
COc1ccc(CNC(=O)Cn2cc(C(F)(F)F)ccc2=O)cc1	none (no result: CYP2C9 activ, CYP2C19 inhib, CYP2C9 inh, CYP2C19 activ)
